From PubChem BioAssay (EPA / NIEHS)
Records with an inconclusive call do not appear. Calls of active or inactive are those of the source. How the source made its calls, unless noted: active means hit-call score of the fitted dose curve at least 0.9, where 1 is the maximum; inconclusive means response in the unintended direction; inactive means score below 0.9.

How the values were obtained:
[1] = Tanguay_ZF_120hpf_TRUN_legacy: (Legacy) Oregon State University Tanguay Lab 120 Hour Post-fertilization zebrafish Assay for Truncated Body (AID 2283655)
Procedure, shortened: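 Single dechorionated zebrafish embryos received test chemical from 6 hpf in 0.64% DMSO, kept at 28C. At 120 hpf, brightfield inspection noted any truncated body.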

[2] = Tanguay_ZF_120hpf_NC_legacy: (Legacy) Oregon State University Tanguay Lab 120 Hour Post-fertilization zebrafish Assay for Notochord and Tail Malformation (AID 2283656)
Procedure, shortened: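 Dechorionated Tropical 5D wild-type zebrafish embryos, one per well from 6 hpf, statically exposed to 120 hpf at 28C in 0.64% DMSO final. Notochord distortion scored present/absent by brightfield; dead embryos excluded.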

[3] = system: Thyroperoxidase (TPO), gene 54314; assay: CCTE_Simmons_AUR_rTPO: CCTE's Amplex UltraRed Assay for Thyroperoxidase (TPO) Inhibition, Simmons Lab (AID 2283662);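 on AC50: potency for loss of signal meaning inhibition of peroxidase activity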
Procedure, shortened: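 Cell-free peroxidase activity assay using rat thyroid gland microsomes with excess H2O2 (300 uM) and 25 uM Amplex UltraRed. Compounds tested from 5 nM to 87.5 uM; fluorescence measured after 30 min at 37C, analysed relative to DMSO baseline.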

[4] = CCTE_Simmons_CellTiterGLO_HEK293T: Viability Assessment in CCTE's Assays for Thyroperoxidase (TPO) Inhibition, Simmons Lab (AID 2283665);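 on AC50: cells exposed to compound for 24 h before readout; actives reduce ATP signal below DMSO vehicle meaning cytotoxicity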
Procedure, shortened: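 HEK293T, 10 000 cells/well, DMEM + 1% FBS; 8-pt titration 5 nM–87.5 uM [final], 0.5% DMSO; 24 hr, 37C, 5% CO2; CellTiter-Glo luminescence; n=3 biological replicates.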

[5] = CCTE_Padilla_ZF_144hpf_TERATOSCORE: (Legacy) CCTE's 144 Hour Post-fertilization zebrafish Assay Teratoscore, Padilla Lab (AID 2283679; active means hit-call score of the fitted dose curve at least 0.9, where 1 is the maximum; inactive means score below 0.9;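 on AC50: zebrafish embryos with chorions exposed by immersion from 6-8 hpf to 5 dpf with daily renewal; teratogenicity score from eye scoring of death hatching and malformations at 144 hpf; higher score means more developmental defects relative to DMSO baseline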)
Procedure, shortened: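 Larvae scored by eye at 144 hpf for death, hatching and malformations after a day in clean Hanks'. Before that, daily-renewed exposure at 80 uM (0.4% DMSO, 26C) from roughly 6-8 hpf through 5 dpf, 4 embryos per chemical.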

[6] = STM_H9_OrnithineISnorm_perc: Stemina devTOX quickPredict H9 human embryonic stem cell (hESC)-based Assay for Ornithine (ORN) Metabolite Biomarker, Normalized (AID 2283712; active means hit-call score of the fitted dose curve at least 0.9, where 1 is the maximum; inactive means score below 0.9;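 further: ornithine released into spent medium during last day measured by mass spectrometry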)
Procedure, shortened: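 H9 human embryonic stem cells kept pluripotent receive test chemical over 72 h, refreshed daily by media exchange. Media from the closing 24 h is deproteinized and analysed by UPLC-HRMS on an amide column; ornithine signal is scaled to labelled standard and vehicle.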

[7] = STM_H9_CystineISnorm_perc: Stemina devTOX quickPredict H9 human embryonic stem cell (hESC)-based Assay for Cystine (CYSS) Metabolite Biomarker, Normalized (AID 2283713; active means hit-call score of the fitted dose curve at least 0.9, where 1 is the maximum; inactive means score below 0.9)
Procedure, shortened: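 H9 hESC, pluripotent; compound 72h, re-dosed q24h with medium change. Last-24h medium → 40% acetonitrile deproteinization → UPLC-HRMS. CYSS area / C13-CYSS standard, then % of 0.1% DMSO median.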

[8] = Tanguay_ZF_120hpf_ActivityScore_legacy: (Legacy) Oregon State University Tanguay Lab 120 Hour Post-fertilization zebrafish Assay Score for Activity (AID 2283742);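 on AC50: static exposure from 6 hpf until 120 hpf at 28 °C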
Procedure, shortened: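 Tropical 5D wild-type zebrafish embryos, dechorionated with pronase at 4 hpf, were exposed singly from 6 hpf to 120 hpf statically at 28C in 0.64% DMSO. Malformations and mortality were scored as binary by brightfield, with the activity score combining 18 morphology components.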

[9] = ArunA_CellTiter_hNC: Viability Assessment in the ArunA Biomedical's Oris Neural Crest (hNC) Cell Migration Assay (AID 2283752)
Procedure, shortened: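 Cell titer was measured with the CellTiter Aqueous One reagent after 72 h of chemical dosing. Cells were H9-derived embryonic neural crest stem cells seeded on Matrigel, 60,000 per well, and given 16 h at 37C beforehand.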

[10] = ArunA_CellTiter_hNP: Viability Assessment in the ArunA Biomedical's Oris Neural Crest (hNC) Cell Migration Assay (AID 2283753)
Procedure, shortened: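 H9-derived hNP1 neuroprogenitors, 60,000/well on Matrigel, cultured 16 h, then 72 h chemical exposure in test medium. Cell titer via CellTiter Aqueous One; positive-direction fit vs DMSO.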

[11] = ArunA_Migration_hNP: ArunA Biomedical's Oris Neuroprogenitor (hNP) Cell Migration Assay (AID 2283754)
Procedure, shortened: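 Human H9-derived hNP1 neuroprogenitors on Matrigel with LIF/bFGF, plated around seeding stoppers for 16 h at 37C; stoppers removed at start of 72 h chemical exposure. Calcein-AM staining, fluorescence 494/517 nm in detection zone; loss-of-signal vs DMSO; cytochalasin D control.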

[12] = ArunA_Migration_hNC: ArunA Biomedical's Oris Neural Crest (hNC) Cell Migration Assay (AID 2283755)
Procedure, shortened: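 Human H9-derived neural crest stem cells, 60,000/well on Matrigel, 16 h at 37C, then 72 h chemical exposure after seeding-stopper removal. Migration into detection zone read as calcein-AM fluorescence (ex494/em517), relative to DMSO.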

[13] = Tanguay_ZF_120hpf_TR_legacy: (Legacy) Oregon State University Tanguay Lab 120 Hour Post-fertilization zebrafish Assay for Touch Response (AID 2283667)
Procedure, shortened: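 Tropical 5D wild-type zebrafish embryos were exposed statically in sealed, foil-covered plates at 28C until 120 hpf, with 0.64% (vol/vol) final DMSO. Touch response was scored as present or absent; embryos that died were not scored.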

[14] = CEETOX_H295R_MTT_cell_viability: Viability Assessment in the CeeTox HT-H295R MTT Assay (AID 2283718; active means hit-call score of the fitted dose curve at least 0.9, where 1 is the maximum; inactive means score below 0.9;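 on AC50: curve fitted both ways so AC50 may mark viability loss or gain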)
Procedure, shortened: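 H295R cells prestimulated 48 h with 10 uM forskolin, then exposed 48 h to test chemical (0.1% DMSO final). Viability by MTT (0.5 mg/ml, 4 h, 37 C), absorbance 570/650 nm; percent change versus DMSO, bidirectional fit.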

[15] = system: Thyroperoxidase (TPO), gene 445522; assay: CCTE_Simmons_GUA_TPO: CCTE's Guaiacol Assay for Thyroperoxidase (TPO) Inhibition, Simmons Lab (AID 2283750)
Procedure, shortened: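 Porcine thyroid microsomes (25 ug) in 200mM potassium phosphate, preincubated 30 s at 37C with compound (8 concentrations, 5 nM–87.5 uM) and 35mM guaiacol; 1mM H2O2 starts reaction. Absorbance change at 450nm over first 80 s; loss of signal versus DMSO, three replicates.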

[16] = read-out: solute carrier (SLC10A1), SLC10A1 (gene 6554); assay: LTEA_HepaRG_SLC10A1: Life Technologies and Expression Analysis (LTEA) Assay for solute carrier (SLC10A1) using HepaRG (AID 2283657; active means hit-call score of the fitted dose curve at least 0.9, where 1 is the maximum; inactive means score below 0.9); conditions: mRNA level, 48 h; actives raise or lower the signal
Procedure, shortened: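 Differentiated HepaRG cells were plated 48 h, then exposed in serum-free induction medium for 48 h to 8 concentrations (top 100 uM, half-log steps, 0.5% DMSO). SLC10A1 mRNA was quantified by qRT-PCR normalized to ACTB, GAPDH, POLR2A; bidirectional fit versus DMSO.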

[17] = read-out: matrix metalloproteinase-1 (MMP1), MMP1 (gene 4312); assay: LTEA_HepaRG_MMP1: Life Technologies and Expression Analysis (LTEA) Assay for matrix metalloproteinase-1 (MMP1) using HepaRG (AID 2283658; active means hit-call score of the fitted dose curve at least 0.9, where 1 is the maximum; inactive means score below 0.9); conditions: mRNA level, 48 h; actives raise or lower the signal
Procedure, shortened: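 In this screen, human liver HepaRG cultures receive each chemical in duplicate for 48 h (top 100 uM, 0.5% DMSO). MMP1 expression is then quantified by TaqMan qRT-PCR with ACTB/GAPDH/POLR2A normalization.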

[18] = read-out: Cytochrome P450 (CYP24A1_1), CYP24A1 (gene 1591); assay: LTEA_HepaRG_CYP24A1_1: Life Technologies and Expression Analysis (LTEA) Assay for Cytochrome P450 (CYP24A1_1) using HepaRG (AID 2283671; active means hit-call score of the fitted dose curve at least 0.9, where 1 is the maximum; inactive means score below 0.9); conditions: mRNA level, 48 h; actives raise or lower the signal
Procedure, shortened: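 HepaRG, 48 h exposure, 8-pt half-log series from 100 uM in 0.5% DMSO, duplicates. Readout: TaqMan qRT-PCR of CYP24A1 mRNA, housekeeping-normalized (ACTB/GAPDH/POLR2A). Bidirectional curve fit vs DMSO baseline.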

[19] = STM_H9_OrnCyssISnorm_ratio: Stemina devTOX quickPredict H9 human embryonic stem cell (hESC)-based Assay for Ornithine (ORN):Cystine (CYSS) Ratio (AID 2283714)
Procedure, shortened: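 Undifferentiated H9 hESCs were exposed to compound for 72h with media and chemical replaced every 24h. Final 24-h conditioned media were deproteinized and analysed by UPLC-HRMS. ORN and CYSS peak areas were normalized to C13 internal standards and the ratio taken versus 0.1% DMSO.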

[20] = ArunA_NOG_NucleusCount: ArunA Biomedical's Neurite Outgrowth (NOG) Assay for Nucleus Count (AID 2283756)
Procedure, shortened: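 Human H9-derived differentiated neurons were exposed for 48 h right after seeding. Hoechst-stained nuclei gated by size and intensity were counted by automated high-content imaging as viable neurons. Loss of signal vs DMSO.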

Measured: AC50

O=c1c(O)c(-c2ccc(O)c(O)c2)oc2cc(O)cc(O)c12
inactive: [1] | [2] | [5] | [6] | [7] | [8] | [9]
active: [3] 0.182 µM | [4] 27.1 µM | [10] 3.88 µM | [11] 3.08 µM | [12] 2.36 µM

C[C@]12C=CC(=O)C=C1CC[C@@H]1[C@@H]2C(=O)C[C@@]2(C)[C@H]1CC[C@]2(O)C(=O)CO
inactive: [2] | [3] | [4] | [13] | [5] | [8]
active: [14] 0.844 µM

Cc1cc(=O)[nH]c(=S)[nH]1
active: [3] 0.593 µM | [15] 7.71 µM
inactive: [2] | [4] | [8]

CC=Cc1ccc(O)c(OC)c1
active: [3] 6.14 µM | [5] 53.8 µM
inactive: [2] | [4] | [14] | [8]

CC(C)c1ccc(C(=O)N=C(N)N)cc1S(C)(=O)=O
inactive: [1] | [8]

CCCCCCC(=O)OCC
inactive: [1] | [2] | [8]

CN[C@H]1CC[C@@H](c2ccc(Cl)c(Cl)c2)c2ccc(S(N)(=O)=O)cc21
inactive: [2] | [3] | [8]
active: [4] 9.23 µM | [5] 61.9 µM

CCOC(=O)CCC(=O)OCC
inactive: [1] | [2] | [8]

CCCCN(CCCC)CCCC
inactive: [2] | [16] | [17] | [13] | [18] | [8]

COc1cc(C=O)ccc1O
active: [5] 11.8 µM | [8] 69.8 µM
inactive: [2] | [16] | [17] | [18]

CCCc1cc(=O)[nH]c(=S)[nH]1
inactive: [2] | [4] | [6] | [7] | [19] | [8] | [11] | [12] | [20]
active: [3] 0.285 µM

CCCCCCCCCCCCCO
inactive: [1] | [2] | [8]

Cc1ccc(Cl)cc1
inactive: [2] | [16] | [17] | [18]

Cc1oc(-c2ccccc2)nc1CCOc1cccc2c1ccn2CCC(=O)O
inactive: [2] | [4] | [6] | [14] | [8]
active: [3] 28.8 µM | [5] 16.1 µM | [7] 0.0105 µM

Cc1ccc(N(C)C)cc1
inactive: [2] | [4] | [8]
active: [3] 11.3 µM | [15] 95.1 µM

CCCCCCCCCCCCCCCCCC(=O)O
inactive: [1] | [13] | [8]
